# About 83,000 compounds went through this panel and 20% of them were active in at least one assay; those are over-represented in the sample as a whole.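 Single-dose data. Exposure time 48 hours. Values below 10 considered active.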 A number with no mark means an inactive call. Active and inactive are the calls of the source.
# Key:
# Test in all cases: NCI-60 one-dose screen, 48 h (100 = growth as untreated, 0 = no growth, -100 = all killed)
# Details in all cases: 10 µM unless noted
# NCI-H23 lung = system: NCI-H23 lung
# NCI-H226 lung = system: NCI-H226 lung
# NCI-H322M lung = system: NCI-H322M lung
# HOP-62 NSCLC = system: HOP-62 NSCLC
# NCI-H460 lung = system: NCI-H460 lung
# HOP-92 NSCLC = system: HOP-92 NSCLC
# NCI-H522 lung = system: NCI-H522 lung
# A549/ATCC NSCLC = system: A549/ATCC NSCLC
# 786-0 renal = system: 786-0 renal
# COLO 205 colon = system: COLO 205 colon
Compound,growth (NCI-H23 lung),growth (NCI-H226 lung),growth (NCI-H322M lung),growth (HOP-62 NSCLC),growth (NCI-H460 lung),growth (HOP-92 NSCLC),growth (NCI-H522 lung),growth (A549/ATCC NSCLC),growth (786-0 renal),growth (COLO 205 colon)
CC(=O)C(C(C)=O)C(c1ccccc1)C(C(C)=O)C(C)=O,98.6%,90.9%,99.7%,98.4%,105%,97.5%,91.7%,89.3%,97.2%,104%
CCNC(=O)C#Cc1ccc2c(C(=Nc3ccc(CN(C)C)cc3)c3ccccc3)c(O)[nH]c2c1,14%,38.6%,14.4%,4.11% (active),16.5%,-66.8% (active),48.9%,6.49% (active),24.2%,-41% (active)
O=C1NC(=O)C(c2cnc3ccccn23)=C1c1cn2c3c(cc(F)cc13)CN(C(=O)N1CCCCC1)CC2,82.1%,46%,72%,26.1%,39.1%,83%,38.7%,34.8%,31.1%,26.7%
CCn1c(-c2nonc2N)nc2c(C#CC(C)(C)O)ncc(OC[C@H]3CCCNC3)c21,78.7%,113%,75.2%,73%,56.6%,178%,12.7%,87.8%,26.7%,38.2%
Clc1ccc(Nc2nccc(Nc3ccc4[nH]ncc4c3)n2)cc1,45.7%,28.2%,74.8%,65.5%,41%,-0.955% (active),20.8%,50.2%,57.4%,42.2%
Cc1ccc2oc(=O)cc(-c3cc(-c4cc5ccccc5oc4=O)nc(N)c3C#N)c2c1,62.7%,93.3%,72.8%,35.9%,27%,40.1%,87.6%,54.8%,15.6%,80.2%
N#CC1(C#N)C(c2cccs2)NC(c2cccs2)C1(C#N)C#N (stereo not given),95%,102%,98%,95%,110%,113%,95.9%,100%,101%,106%
Cc1cccc(C)c1N1C(c2ccccc2)=NNC12C=CC(=O)c1c(O)cccc12 (stereo not given),30.6%,94.6%,99.3%,39.4%,98.2%,115%,54.6%,62.4%,105%,97.7%
COC1CCC(N2C(=O)CNc3ncc(-c4ccc(C(C)(C)O)nc4)nc32)CC1 (stereo not given),15.8%,8.08% (active),-5.65% (active),5.54% (active),12.4%,-12% (active),-10.3% (active),2.75% (active),6.56% (active),-7.31% (active)
Cn1cc(-c2ccc(F)c(C(F)(F)F)c2)nc1C1CCN(c2ncnc3[nH]ncc23)CC1,72.3%,55.3%,75.3%,52.1%,76.9%,65.3%,47.8%,50.4%,69.1%,84.4%
COCCN1CCN(Cc2ccc(-c3n[nH]c4c3C(=O)c3c(NC(=O)NN5CCOCC5)cccc3-4)cc2)CC1,-33.7% (active),6.04% (active),-13.1% (active),-30.7% (active),-68.7% (active),39.7%,-34.1% (active),-42.4% (active),5.39% (active),-64.5% (active)
Cc1cc(O)c2c(c1)C1OC(=O)CCCCCN1C1=C2C(=O)c2cccc(OC3CC(O)C(O)C(C)O3)c2C1=O (stereo not given),79.8%,118%,94.7%,123%,65.3%,134%,34.1%,59.9%,101%,53.3%
O=C1CCC(=O)CC1,103%,101%,110%,102%,104%,87.4%,91.2%,91.4%,104%,115%
O=C(NO)c1ccc(Cn2c(=O)n(CCc3ccccc3)c(=O)c3ccccc32)cc1,8.96% (active),48.1%,43.7%,31.1%,25.2%,66.8%,29.9%,33.6%,45%,4.15% (active)
COCCOc1cnc2ccn([C@H](C)c3nnc4c(F)cc(-c5cnn(C)c5)cn34)c(=O)c2c1,51.1%,68.8%,59.2%,89.2%,75.6%,85.3%,87.7%,65.7%,108%,106%
O=C(c1ccccc1)C(c1ccccc1)N1CCOCC1 (stereo not given),96.9%,94.8%,105%,94.7%,103%,103%,90.4%,90.2%,104%,109%
CCCCN1C(=O)c2cccc3c(-c4ccc5c(c4)ncn5C4CCCCC4)ccc(c23)C1=O,96%,101%,101%,85.2%,110%,94.6%,69.6%,90.8%,106%,94%
Cn1c(=O)c(F)c(Nc2ccc(I)cc2F)c2c(=O)n(C[C@@H](O)CO)cnc21,21.5%,52.5%,14%,22.5%,62.3%,-23.8% (active),41.4%,19.2%,58.3%,2.24% (active)
CC1=CC2c3oc(-c4ccccc4)c(C(=O)c4ccccc4)c3CNC2C=C1 (stereo not given),95%,83.8%,94.6%,74.5%,100%,97.5%,57.7%,74.2%,111%,109%
COc1cc2ncnc(Nc3ccc(O)cc3)c2cc1OC,104%,95.2%,12.4%,86.5%,103%,78%,11%,45.8%,83.4%,115%
O=C(NC[C@H](O)CO)c1ccncc1Nc1ccc(I)cc1F,15.9%,50.2%,19.8%,23.7%,53.2%,-25.4% (active),51.6%,32.2%,70.2%,-8.7% (active)
COc1cc(-c2nc(C(=O)Nc3ccc(C)cc3)nn2-c2ccc(F)c(F)c2)cc(OC)c1OC,97.1%,102%,96%,86%,106%,114%,48%,96.2%,98.6%,95.8%
COc1cnc2c(c1)C(=O)c1c-2n(CCCN2CCOCC2)c(=O)c2cc(Cl)ccc12,20.6%,20.6%,31.3%,4.59% (active),3.15% (active),70.4%,24.3%,34.9%,-0.608% (active),9.49% (active)
COC(=O)c1[nH]cnc1/N=N/N(C)CCO,96.3%,101%,108%,97.4%,105%,128%,92%,109%,93.5%,120%
ClCc1ccc(-c2ccc(Cn3cnc4nc(Cl)nc(Cl)c43)cc2)cc1,23.6%,29.1%,56.8%,8.06% (active),14.3%,25.8%,-25.2% (active),-6.5% (active),-14% (active),-14.1% (active)
COc1cc2c3c(c1)nc(C)n3CCC2,98.4%,91.1%,108%,90.7%,104%,94.9%,93.4%,82%,98.1%,107%
Cn1ccnc1C(=O)/C=C/c1ccc(CC(=O)Nc2ccc(C(F)(F)F)cc2)cc1,19.4%,48.5%,6.96% (active),-33.7% (active),-0.126% (active),38.3%,-3.98% (active),6.44% (active),1.74% (active),5.87% (active)
